Test results from PubChem BioAssay.
Active and inactive are the calls of the source. Unless noted, no stated cut-off is given here; in the data, active means inhibition above about 80%; inactive means the rest.

Legend:
[1] = growth inhibition, single agent or in combination, cell-based, chromothripsis tumors, cisplatin or BGB combos (AID 1671449); conditions: LFS_MB_P medulloblastoma cells;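 further: cells exposed for 96 hours; 0% = vehicle DMSO and 100% = killing by high DMSO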
[2] = growth inhibition, single agent and combos, cell-based, chromothripsis tumors, cisplatin or BGB combos (AID 1671450); conditions: HDN33 neuroblastoma cells, stronger effect = higher value;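 further: cells exposed to compound for four days; 0% = vehicle DMSO and 100% = cell killing by high DMSO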
[3] = growth inhibition, single agents and combos, ICB984, cell-based, cisplatin or BGB combos, synergistic combos for chromothripsis tumors (AID 1671451; call rule not given here;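 further: cells exposed for 96 hours before readout; 0% = vehicle DMSO and 100% = killing by high DMSO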); conditions: ICB984 medulloblastoma cells, drug combinations, stronger effect = higher value
[4] = growth inhibition, single agents and combos, LFS_MB_1R, cell-based, cisplatin or BGB combos, synergistic combos for chromothripsis tumors (AID 1671452); conditions: LFS_MB_1R medulloblastoma cells, stronger effect = higher value;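 further: cells exposed for 96 hours before readout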
[5] = growth inhibition, single agents and combos, HTB85, cell-based, BGB or cisplatin IC20 combos, synergistic combos for chromothripsis tumors (AID 1671453); conditions: HTB85 osteosarcoma cells, drug combinations, stronger effect = higher value;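 further: cells exposed for 96 hours before readout; 0% = vehicle DMSO and 100% = high DMSO killing control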
[6] = growth inhibition, single agents and combos, CRL2098, cell-based, BGB or cisplatin IC20 combos, synergistic combos for chromothripsis tumors (AID 1671454); conditions: CRL2098 osteosarcoma cells, drug combinations, stronger effect = higher value;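 further: cells exposed for 96 h before readout; 0% = vehicle DMSO and 100% = killing by high DMSO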
[7] = growth inhibition, single agents and combos, HD-MB03, cell-based, BGB or cisplatin IC20 combos, synergistic combos for chromothripsis tumors (AID 1671455; in the data active means inhibition above about 83%;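 further: 0% = vehicle DMSO and 100% = high DMSO as cytotoxic control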); conditions: HD-MB03 medulloblastoma cells, stronger effect = higher value
[8] = growth inhibition, single agents and combos, UWB1.289, cell-based, BGB or cisplatin combos, synergistic combos for chromothripsis tumors (AID 1671456); conditions: UWB1.289 ovarian carcinoma cells, stronger effect = higher value;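 further: cells exposed to compound for four days; 0% = vehicle DMSO and 100% = killing by high DMSO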
[9] = growth inhibition, single agents and combos, LFS_MB_2R, cell-based, cisplatin combos, synergistic combos for chromothripsis tumors (AID 1671457); conditions: LFS_MB_2R medulloblastoma cells, stronger effect = higher value;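 further: cells exposed to compound for four days before readout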
[10] = growth inhibition, MDA-MB-436, cell-based, BGB or cisplatin combos, synergistic combos for chromothripsis tumors (AID 1671458; call rule not given here;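 further: cells exposed for 96 hours; 0% = vehicle DMSO and 100% = killing by high DMSO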); conditions: MDA-MB-436 breast carcinoma growth inhibition, drug combinations, stronger effect = higher value
[11] = UWB1.289_BRCA1 ovarian cancer growth, cell-based, BGB or cisplatin combinations (AID 1671459); conditions: UWB1.289 BRCA1 ovarian carcinoma, drug combinations, stronger effect = higher value
[12] = drug combination toxicity in non-malignant astrocytes – cell-based, BGB or cisplatin IC20 combos, cytotoxicity control for chromothriptic childhood tumor combination screen (AID 1671460); conditions: Human astrocytes, viability inhibition, drug combinations, at 0.5 µM, stronger effect = higher value;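 further: cells exposed to compounds for 96 hours before viability readout; 0% = vehicle and 100% = killing control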
[13] = BT084 cell growth, single and combined drugs, ICGC_MB145, cisplatin and BGB IC40 combos (AID 1671461); conditions: BT084 medulloblastoma cells, drug combinations, stronger effect = higher value;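 further: cells exposed to drugs for 96 hours; 0% = vehicle DMSO and 100% = high DMSO full killing control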
[14] = RCMB18 cell growth, single agent and combined, cisplatin and BGB IC40 combos (AID 1671462); conditions: RCMB18 medulloblastoma cells, stronger effect = higher value;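 further: cells exposed to compound for four days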
[15] = CRL1545 cell growth, single agent and combined, cisplatin and BGB IC20 combos (AID 1671464); conditions: CRL1545 osteosarcoma cells, stronger effect = higher value;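 further: cells exposed to compound for 96 hours before readout; 0% = vehicle DMSO and 100% = high DMSO killing control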
[16] = galactose survival enhancers in mitochondrial complex I cybrids – cell-based, galactose medium, ATP luminescence, primary screen (AID 1645843;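 active means z-score of at least 1.8 in each of two replicates, scored against plate mean and spread of sample wells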;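 further: positive z means more ATP and so rescue of galactose-driven cybrid death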); conditions: complex I mutant cybrid cells, 72 h, stronger effect = higher value
[17] = compounds altering circadian rhythm period length – cell-based, LOPAC library, luminescence reporter (AID 2774; call rule not given here;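 further: values are relative to mean of DMSO wells on each plate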); conditions: circadian reporter cells, at 7 µM, actives lie on both sides
[18] = at 0.5 µM, stronger effect = higher value
[19] = measured here: combination with BGB IC20, at 0.005 µM
[20] = measured here: combination with BGB IC40, at 0.005 µM
[21] = measured here: combination with BGB IC40, at 0.05 µM
[22] = measured here: combination with cisplatin, at 0.5 µM, stronger effect = higher value
[23] = measured here: combination with cisplatin, at 5 µM, stronger effect = higher value
[24] = measured here: with BGB IC20 combination, at 0.5 µM
[25] = measured here: with cisplatin IC20 combination, at 0.5 µM
[26] = measured here: 5 uM single agent, at 5 µM
[27] = measured here: combination with cisplatin, at 0.5 µM
[28] = measured here: combination with cisplatin, at 5 µM
[29] = measured here: with BGB IC20, at 0.5 µM
[30] = measured here: with BGB IC20, at 5 µM
[31] = measured here: with cisplatin IC20, at 0.5 µM
[32] = measured here: with cisplatin IC20, at 5 µM
[33] = measured here: combination with BGB at IC20, at 0.5 µM
[34] = measured here: combination with cisplatin at IC20, at 0.5 µM
[35] = measured here: combo with BGB at IC20, at 0.5 µM
[36] = measured here: combo with cisplatin at IC20, at 0.5 µM
[37] = measured here: inhibition with BGB combination, at 0.05 µM
[38] = measured here: inhibition with cisplatin combination, at 0.05 µM
[39] = measured here: BGB combination, at 0.5 µM
[40] = measured here: BGB combination, at 5 µM
[41] = measured here: cisplatin combination, at 0.5 µM
[42] = measured here: cisplatin combination, at 5 µM
[43] = BGB combination, concentration series, at 5 µM
[44] = cisplatin combination, concentration series, at 5 µM
[45] = measured here: combo with BGB IC20
[46] = measured here: combo with cisplatin IC20
[47] = cisplatin combination, at 0.5 µM
[48] = measured here: BGB IC40 combination 0.05 uM, at 0.05 µM
[49] = measured here: BGB IC40 combination, at 0.05 µM

## O=c1[nH]c(=O)n(C2OC(CO)C(O)C2O)cc1F (stereo not drawn)
[1]; [18]
  inhibition: -2.55% (inactive)
[1]; [19]
  inhibition: -22.7%
[1]; [20]
  inhibition: -24.2%
[1]; [21]
  inhibition: -0.747%
[1]; [22]
  inhibition: -21.6%
[1]; [23]
  inhibition: 22.1%
[2]; BGB combo, at 5 µM
  inhibition: 98.3%
[2]; at 0.5 µM
  inhibition: 71.5% (inactive)
[2]; cisplatin combo, at 5 µM
  inhibition: 97.9%
[2]; [24]
  inhibition: 69.4%
[2]; [25]
  inhibition: 68.6%
[2]; single agent, at 5 µM
  inhibition: 98.1%
[3]; BGB IC20 combo, at 0.005 µM
  inhibition: 26.6%
[3]; BGB IC40 combo, at 0.005 µM
  inhibition: 32%
[3]; BGB IC40 combo, at 0.05 µM
  inhibition: 86.4%
[3]; at 0.5 µM
  inhibition: -9.47% (inactive)
[3]; cisplatin combo, at 0.05 µM
  inhibition: 86.4%
[3]; cisplatin combo, at 0.5 µM
  inhibition: -24.4%
[3]; cisplatin combo, at 5 µM
  inhibition: -10.9%
[3]; [26]
  inhibition: -6.81%
[4]; at 0.5 µM
  inhibition: -13.3% (inactive)
[4]; [21]
  inhibition: -3.21%
[4]; [27]
  inhibition: -2.35%
[4]; [28]
  inhibition: 44.8%
[5]; at 0.5 µM
  inhibition: 22% (inactive)
[5]; [29]
  inhibition: -3.46%
[5]; [30]
  inhibition: 59.1%
[5]; [31]
  inhibition: 26.3%
[5]; [32]
  inhibition: 57.2%
[5]; single agent, at 5 µM
  inhibition: 76.2%
[6]; at 0.5 µM
  inhibition: -23.1% (inactive)
[6]; [33]
  inhibition: -14.1%
[6]; [34]
  inhibition: -20.6%
[7]; at 0.5 µM
  inhibition: 66.9% (inactive)
[7]; [35]
  inhibition: 71.1%
[7]; [36]
  inhibition: 54%
[8]; at 0.5 µM
  inhibition: 33.5% (inactive)
[8]; [37]
  inhibition: -10.9%
[8]; [38]
  inhibition: 10.1%
[9]; at 0.5 µM
  inhibition: -12.7% (inactive)
[9]; [27]
  inhibition: -4.31%
[9]; [28]
  inhibition: 6.83%
[10]; at 0.5 µM
  inhibition: 45.1% (inactive)
[10]; [39]
  inhibition: 27.6%
[10]; [40]
  inhibition: 83.1%
[10]; [41]
  inhibition: 39.9%
[10]; [42]
  inhibition: 86.1%
[11]; [43]
  inhibition: 110%
[11]; at 0.5 µM
  inhibition: 40.6% (inactive)
[11]; [44]
  inhibition: 118%
[12]
  inhibition: 57.3% (inactive)
[12]; [45]
  inhibition: 56.2%
[12]; [46]
  inhibition: 38.9%
[13]; at 0.5 µM
  inhibition: -22.9% (inactive)
[13]; [47]
  inhibition: -18.4%
[13]; cisplatin combination, at 5 µM
  inhibition: -1.49%
[13]; [48]
  inhibition: 2.24%
[13]; single agent, at 5 µM
  inhibition: 11.9%
[14]; at 0.5 µM
  inhibition: 33.4% (inactive)
[14]; cisplatin combo, at 5 µM
  inhibition: 75.4%
[14]; [49]
  inhibition: 14.4%
[14]; [27]
  inhibition: 45.3%
[14]; single agent, at 5 µM
  inhibition: 63.7%
[15]; at 0.5 µM
  inhibition: 82.5% (active)
[15]; [24]
  inhibition: 77.3%
[15]; [25]
  inhibition: 85.1%
[15]; single agent, at 0.05 µM
  inhibition: 57.8%
[15]; single agent, at 5 µM
  inhibition: 99.7%

## CC(CCCC(C)(C)O)NC(C)Cc1ccccc1F (stereo not drawn)
[16]
  z-score: -0.515 (inactive)

## CCN1C[C@]2(C)CC[C@H](O)[C@@]34C5C[C@@H]6[C@@H](OC)C[C@@](O)(C5[C@H]6O)[C@@H](CC23)C14 (stereo partly drawn)
[17]
  period change: 0.055 h (inactive)

## O=P(O)(NCCCl)NCCCl
[1]; [18]
  inhibition: -22.2% (inactive)
[1]; [19]
  inhibition: -18.1%
[1]; [20]
  inhibition: -19.6%
[1]; [21]
  inhibition: -1.01%
[1]; [22]
  inhibition: -31.9%
[1]; [23]
  inhibition: -32.1%
[2]; BGB combo, at 5 µM
  inhibition: -3.04%
[2]; at 0.5 µM
  inhibition: -31.2% (inactive)
[2]; cisplatin combo, at 5 µM
  inhibition: -23.7%
[2]; [24]
  inhibition: -28%
[2]; [25]
  inhibition: -30.2%
[2]; single agent, at 5 µM
  inhibition: -43.4%
[3]; BGB IC20 combo, at 0.005 µM
  inhibition: -17.4%
[3]; BGB IC40 combo, at 0.005 µM
  inhibition: -58.7%
[3]; BGB IC40 combo, at 0.05 µM
  inhibition: -40.4%
[3]; at 0.5 µM
  inhibition: -24.2% (inactive)
[3]; cisplatin combo, at 0.05 µM
  inhibition: -45.9%
[3]; cisplatin combo, at 0.5 µM
  inhibition: -25.8%
[3]; cisplatin combo, at 5 µM
  inhibition: -10.7%
[3]; [26]
  inhibition: 3.71%
[4]; at 0.5 µM
  inhibition: -40.6% (inactive)
[4]; [21]
  inhibition: -43.7%
[4]; [27]
  inhibition: -71.6%
[4]; [28]
  inhibition: -97.5%
[5]; at 0.5 µM
  inhibition: -29.6% (inactive)
[5]; [29]
  inhibition: -31.2%
[5]; [30]
  inhibition: 0.766%
[5]; [31]
  inhibition: -42.4%
[5]; [32]
  inhibition: 5.56%
[5]; single agent, at 5 µM
  inhibition: -6.89%
[6]; at 0.5 µM
  inhibition: -58.4% (inactive)
[6]; [33]
  inhibition: -43.5%
[6]; [34]
  inhibition: -12.2%
[7]; at 0.5 µM
  inhibition: -20.7% (inactive)
[7]; [35]
  inhibition: -26.7%
[7]; [36]
  inhibition: -18.9%
[8]; at 0.5 µM
  inhibition: -15.1% (inactive)
[8]; [37]
  inhibition: -6.88%
[8]; [38]
  inhibition: -8.03%
[9]; at 0.5 µM
  inhibition: -16.7% (inactive)
[9]; [27]
  inhibition: -19.3%
[9]; [28]
  inhibition: -26.8%
[10]; at 0.5 µM
  inhibition: -14.5% (inactive)
[10]; [39]
  inhibition: -12.5%
[10]; [40]
  inhibition: -5.62%
[10]; [41]
  inhibition: -16%
[10]; [42]
  inhibition: -15.6%
[11]; [43]
  inhibition: -1.33%
[11]; at 0.5 µM
  inhibition: -15.6% (inactive)
[11]; [44]
  inhibition: -23%
[12]
  inhibition: -6.45% (inactive)
[12]; [45]
  inhibition: -2.47%
[12]; [46]
  inhibition: -6.44%
[13]; at 0.5 µM
  inhibition: -3.8% (inactive)
[13]; [47]
  inhibition: 2.29%
[13]; cisplatin combination, at 5 µM
  inhibition: -12.8%
[13]; [48]
  inhibition: -21.5%
[13]; single agent, at 5 µM
  inhibition: -15.7%
[14]; at 0.5 µM
  inhibition: -17.3% (inactive)
[14]; cisplatin combo, at 5 µM
  inhibition: 5.67%
[14]; [49]
  inhibition: -4.66%
[14]; [27]
  inhibition: -18.6%
[14]; single agent, at 5 µM
  inhibition: -40.3%
[15]; at 0.5 µM
  inhibition: -42.1% (inactive)
[15]; [24]
  inhibition: -36.5%
[15]; [25]
  inhibition: -44.9%
[15]; single agent, at 0.05 µM
  inhibition: -55%
[15]; single agent, at 5 µM
  inhibition: -25.3%
